Data taken from PubChem BioAssay (EPA / NIEHS).
Where “and” joins values, the source holds several entries; their conditions need not be identical. Equal entries are not always repeated. A structure can be active in one record and inactive in another. Calls of active or inactive are those of the source. The calls were made as follows: active = hit-call score of the fitted dose curve at least 0.9, where 1 is the maximum; inactive = score below 0.9.

Tests used:
[1] = read-out: Interleukin-1 alpha (IL1a), IL1A (gene 3552); assay: BSK_BF4T_IL1a: BioMAP Diversity Plus: BF4T Assay for Interleukin-1 alpha (IL1a) Biomarker Activity (AID 2284264); settings: primary human bronchial epithelial cells with fibroblasts
Method in brief: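 ELISA read-out of IL-1α from bronchial epithelial cell/dermal fibroblast co-cultures 24 h after compound addition. Increases scored against DMSO negative control. Cytotoxicity monitored by sulforhodamine B staining of parallel cultures.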

[2] = read-out: Decorin, DCN (gene 1634); assay: BSK_MyoF_Decorin: BioMAP Diversity Plus: MyoF Assay for Decorin Biomarker Activity (AID 2284265); settings: primary human lung fibroblasts
Method in brief: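 In this multiplexed fibroblast system, secreted or surface decorin is detected by ELISA one day after dosing, with increases scored against the DMSO vehicle.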

[3] = read-out: KRT18 (gene 3875); assay: BSK_BF4T_Keratin818: BioMAP Diversity Plus: BF4T Assay for Keratin 818 Biomarker Activity (AID 2284266); settings: primary human bronchial epithelial cells with fibroblasts
Method in brief: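 Keratin 8/18 levels quantified by ELISA after 24 h chemical treatment of bronchial epithelial cell/dermal fibroblast co-cultures, fitted in positive direction relative to DMSO. Parallel SRB staining tracks overt cytotoxicity.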

[4] = BSK_MyoF_SRB: Viability Assessment in the BioMAP Diversity Plus: MyoF Assay (AID 2284267); settings: primary human lung fibroblasts;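 also: total protein by SRB absorbance in parallel cultures as cytotoxicity measure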
Method in brief: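 In this viability endpoint, fibroblasts from human lung are treated for 24 h, TCA-fixed, SRB-stained (0.1%) and read at 560 nm. Gain of signal relative to DMSO defines activity.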

[5] = read-out: TIMP metallopeptidase inhibitor 1 (TIMP1), TIMP1 (gene 7076); assay: BSK_MyoF_TIMP1: BioMAP Diversity Plus: MyoF Assay for TIMP metallopeptidase inhibitor 1 (TIMP1) Biomarker Activity (AID 2284269); settings: primary human lung fibroblasts
Method in brief: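 ELISA read-out of TIMP-1 from primary human lung fibroblast cultures 24 h after compound dosing; gain of signal relative to DMSO vehicle baseline defines activity.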

[6] = read-out: Matrix Metallopeptidase 1 (MMP1), MMP1 (gene 4312); assay: BSK_BF4T_MMP1: BioMAP Diversity Plus: BF4T Assay for Matrix Metallopeptidase 1 (MMP1) Biomarker Activity (AID 2284270); settings: primary human bronchial epithelial cells with fibroblasts
Method in brief: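 MMP-1 quantified by ELISA in primary human bronchial epithelial/dermal fibroblast co-cultures, 24 hours post-dosing, with DMSO as baseline; parallel sulforhodamine B staining (560 nm) tracks overt cytotoxicity.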

[7] = read-out: Matrix Metallopeptidase 3 (MMP3), MMP3 (gene 4314); assay: BSK_BF4T_MMP3: BioMAP Diversity Plus: BF4T Assay for Matrix Metallopeptidase 3 (MMP3) Biomarker Activity (AID 2284271); settings: primary human bronchial epithelial cells with fibroblasts
Method in brief: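 MMP-3 level read by ELISA after 24 h chemical exposure of bronchial epithelial cell/dermal fibroblast co-cultures, fitted upward relative to DMSO. Parallel cultures stained with 0.1% SRB after TCA fixation gauge overt cytotoxicity.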

[8] = read-out: Plasminogen Activator Inhibitor-1 (PAI1), SERPINE1 (gene 5054); assay: BSK_BF4T_PAI1: BioMAP Diversity Plus: BF4T Assay for Plasminogen Activator Inhibitor-1 (PAI1) Biomarker Activity (AID 2284273); settings: primary human bronchial epithelial cells with fibroblasts
Method in brief: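 PAI-1 levels quantified by ELISA 24 h post-dosing in bronchial epithelial cell plus dermal fibroblast cultures. Signal gain referenced to DMSO baseline. Sulforhodamine B total-protein staining of parallel wells checked cytotoxicity.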

[9] = read-out: urokinase Plasminogen Activator (uPA), PLAU (gene 5328); assay: BSK_BF4T_uPA: BioMAP Diversity Plus: BF4T Assay for urokinase Plasminogen Activator (uPA) Biomarker Activity (AID 2284275); settings: primary human bronchial epithelial cells with fibroblasts
Method in brief: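 uPA levels measured by ELISA at 24 hours in BF4T cultures (bronchial epithelial cells plus dermal fibroblasts) and compared with DMSO; cytotoxicity tracked in parallel cultures by sulforhodamine B staining.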

[10] = read-out: Matrix Metallopeptidase 9 (MMP9), MMP9 (gene 4318); assay: BSK_BF4T_MMP9: BioMAP Diversity Plus: BF4T Assay for Matrix Metallopeptidase 9 (MMP9) Biomarker Activity (AID 2284276); settings: primary human bronchial epithelial cells with fibroblasts
Method in brief: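 MMP-9 levels were measured by ELISA after 24 h exposure of bronchial epithelial cell/dermal fibroblast co-cultures, with DMSO as baseline. Parallel cultures were stained with 0.1% SRB after TCA fixation, read at 560 nm, to flag overt cytotoxicity.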

Measured: AC50

OCCC(F)(F)C(F)(F)C(F)(F)C(F)(F)F
inactive: [1] | [2] | [3] | [4] | [5] | [6] | [7] | [8] | [9] | [10]

FC(F)C(F)(F)COCC1CO1 (stereo unspecified)
inactive: [1] | [2] | [3] | [4] | [5] | [6] | [7] | [8] | [9] | [10]

S=P(N1CC1)(N1CC1)N1CC1
inactive: [2] | [4] | [5]

OCc1c[nH]c2ccccc12
inactive: [2] | [4] | [5]

O=C(Cl)C(F)(F)C(F)(F)C(F)(F)C(=O)Cl
inactive: [1] | [2] | [3] | [4] | [5] | [6] | [7] | [8] | [9] | [10]

NCC(F)(F)C(F)(F)C(F)(F)C(F)(F)F
inactive: [1] | [2] | [3] | [4] | [5] | [6] | [7] | [8] | [9] | [10]
active: [5] 307 nM

OC(O)(C(F)C(O)(O)C(F)(F)F)C(F)(F)F
inactive: [1] | [2] | [3] | [4] | [5] | [6] | [7] | [8] | [9] | [10]
active: [5] 991 nM

FC(F)(F)COC(OCC(F)(F)F)OCC(F)(F)F
inactive: [1] | [2] | [3] | [4] | [5] | [6] | [7] | [8] | [9] | [10]

FC(F)=C(F)C(F)(F)C(F)(F)C(F)(F)C(F)(F)C(F)(F)C(F)(F)F
inactive: [1] | [2] | [3] | [4] | [5] | [6] | [7] | [8] | [9] | [10]

FC(F)(F)C(F)(F)C(F)(F)C(F)(F)C(F)(F)C(F)(F)I
inactive: [1] | [2] | [3] | [5] | [6] | [7] | [8] | [9] | [10]
active: [4] 25.6 µM and 26.5 µM

C[Si](C)(C)C(F)(F)C(F)(F)C(F)(F)F
inactive: [1] | [2] | [3] | [4] | [5] | [6] | [7] | [8] | [9] | [10]

O=S(=O)(O)CCC(F)(F)C(F)(F)C(F)(F)C(F)(F)C(F)(F)C(F)(F)F
inactive: [1] | [2] | [3] | [4] | [5] | [6] | [7] | [8] | [9] | [10]

Cc1cccc(O)c1C
inactive: [2] | [4] | [5]
